Assay outcomes from PubChem BioAssay.
esBAF inh: Bmi1 luciferase reporter increase in mESCs, primary screen, esBAF inhibitor project, mouse ES cells, Bmi1 luciferase knock-in, single point; 24 h; 100% = twice the neutral-well signal; reporter increase, % at 12.5 µM; 2% of 350,000 active; AID 602393, 2012; in the data active means activation above about 40%; inconclusive means no clear call, values can overlap the other calls;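 further: 0% = median of the plate's neutral control wells and 100% = double that signal; a rise in the Bmi1 reporter signal indicates esBAF inhibition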
Rtt109 HAT inh: inhibitors of C. albicans Rtt109/Vps75 HAT, primary screen, biochemical, ThioGlo CoA-SH fluorescence, plate reader | inhibition, % at 34.9 µM | purified Rtt109/Vps75, 4 h | Histone acetyltransferase RTT109 (Candida albicans (strain SC5314 / ATCC MYA-2876)), … | 0.16% of 330,000 active;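 active means inhibition of at least 50% in every replicate; inconclusive means best replicate reaches 50% inhibition but some replicates fall short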
Target sequence (Q5AAJ8 whole entry, looked up): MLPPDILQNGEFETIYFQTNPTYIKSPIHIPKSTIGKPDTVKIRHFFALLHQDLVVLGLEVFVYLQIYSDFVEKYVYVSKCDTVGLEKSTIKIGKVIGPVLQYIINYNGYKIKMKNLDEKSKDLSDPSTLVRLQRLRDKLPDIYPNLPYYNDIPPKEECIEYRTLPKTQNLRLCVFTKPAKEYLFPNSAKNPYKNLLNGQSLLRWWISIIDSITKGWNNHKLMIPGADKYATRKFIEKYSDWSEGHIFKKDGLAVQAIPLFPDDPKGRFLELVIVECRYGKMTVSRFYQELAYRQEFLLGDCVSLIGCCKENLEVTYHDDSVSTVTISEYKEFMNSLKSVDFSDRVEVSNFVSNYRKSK
MITF act: activators of MITF-driven TRPM1 promoter reporter, primary screen, cell-based, SK-MEL-5, luciferase, single point | SK-MEL-5 TRPM1-promoter luciferase, 24 h; % of positive control, neutral wells = 0 | activation, % at 12.5 µM | 0.75% of 300,000 active | AID 588334, 2011;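 active means mean activation of at least 80% with every replicate also reaching 80%; inconclusive means mean reaches 80% but some replicate falls short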;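 further: 0% = neutral control wells and 100% = parthenolide positive control wells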
Wnt bcat act: Wnt/beta-catenin pathway activators, primary screen, cell-based, plate reader, single point; Wnt/beta-catenin reporter cell assay, activator; activation, % at 9.35 µM; 1.2% of 300,000 active; AID 743398, 2014; in the data active means activation above about 30%, passing the limit was not always enough; inconclusive means no clear call, values can overlap the other calls;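 further: 0% = neutral control wells and 100% = positive control wells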
Statin myotox sup: suppressors of statin myotoxicity in C2C12 myotubes, primary screen, cell-based, single point, plate reader | C2C12 myotubes + simvastatin, ATP luminescence, 48 h; scaled: DMSO 0, geranylgeraniol control 100 | rescue of ATP level, % at 7.49 µM | 0.78% of 330,000 active | AID 602340, 2012;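 active means mean ATP rescue above about 67%, or every replicate alone reaching that limit, limit read from the data, passing the limit was not always enough; inconclusive means no clear call, values can overlap the other calls; inactive means mean under the limit and some replicate under it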;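 further: myotubes were challenged with 10 µM simvastatin during compound exposure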
Starred values were filed as active, the others as inactive; ? = inconclusive; · = no result given. Hits are enriched below; roughly 3.1% of the tested compounds scored in any of these assays.

SMILES	esBAF inh	Rtt109 HAT inh	MITF act	Wnt bcat act	Statin myotox sup
Nc1c(-c2cccc([N+](=O)[O-])c2)nc2ccccn12	59*	-1	78	-2	7
CCC(=O)Nc1sc2c(c1C#N)CCC2	·	-1	-20	-1	·
CCN(CC)C(=O)CN(c1ccc2c(c1)OCO2)S(C)(=O)=O	3	-4	4	-5	-9
C=CCc1ccc(OCc2ccc(C(=O)Nc3ccc(NC(C)=O)cc3)o2)c(OC)c1	47*	0	39	20	-24
CC1(CCC(=O)O)C(=O)CCC2C1CCC1(C)C2CCC1(C)O (stereo not given)	-3	3	8	33*	-2
O=C(Nc1sc2c(c1C(=O)NCc1ccco1)CCCC2)c1ccc2c(c1)OCO2	46*	7	100*	18	-9
CNC(=O)c1ccc(-c2ccc(OC)cc2)s1	38	13	65	·	-9
CC(=O)c1cnc(Nc2cccc(C)c2)s1	·	13	92*	-2	·
COc1ccc(C(=O)Nc2ccc3c(c2)OCCO3)c(OC)c1	0	·	·	55*	0
O=C(c1ccc(F)cc1)n1ccc(-c2cnc(-c3ccccc3)s2)n1	27	-3	67	·	6
O=C(CSc1nnc(-c2ccncc2)n1Cc1ccco1)Nc1nc(-c2ccccc2)cs1	3	-5	-27	2	98*
Cc1cc(C(=O)N2CCc3ccccc3C2)no1	-5	-1	14	1	1
C[C@@H]1CN([C@@H](C)CO)C(=O)Cc2cc(NS(=O)(=O)c3ccc(Cl)cc3)ccc2O[C@@H]1CN(C)Cc1ccc(-c2ccccc2)cc1	-4	·	·	·	59
Cc1ccc(-c2nc3ccc(Br)cn3c2Cc2cccc(Cl)c2)cc1	43*	·	·	12	-13
O=C(COC(=O)CNC(=O)c1ccccc1F)Nc1ccc2c(c1)OCCO2	·	0	-3	1	·
Fc1ccccc1CSc1ncnc2c1ncn2C1CCCO1 (stereo not given)	69*	7	59	0	0
C[C@@H]1CN([C@@H](C)CO)C(=O)Cc2cc(NS(=O)(=O)c3ccc(F)cc3)ccc2O[C@@H]1CN(C)C(=O)Nc1ccc2c(c1)OCO2	3	·	·	·	-6
Cc1ccc(S(=O)(=O)Nc2cccc3c2O[C@H](CN(C)S(=O)(=O)c2ccc(C)cc2)[C@H](C)CN([C@H](C)CO)C3=O)cc1	1	·	·	·	-34
Cc1ccc(NC(=O)C(=O)c2ccc(C)cc2)cc1	76*	-3	65	?	13
C[C@H](CO)N1C[C@H](C)[C@@H](CN(C)CC2CCCCC2)OCCCC[C@H](C)Oc2ccc(NS(=O)(=O)c3ccc(F)cc3)cc2C1=O	-2	·	·	·	-95
O=[N+]([O-])c1ccc(COc2ccc(CN3CCCC3)cc2)cc1	24	12	100*	10	1
Cc1ccc(C(=O)CSc2nnc(-c3cccs3)n2C)o1	12	-20	·	-1	0
CCC(=O)c1ccc(OCC(=O)Nc2ccc3c(c2)OCCO3)cc1	30	?	46	1	3
COc1ccc(NC(=S)NC(=O)c2ccccc2Cl)cc1	62*	-4	?	·	-13
C/C(=N\NC(=O)c1ccco1)c1ccc(-c2ccccc2)cc1	59*	-3	76	26	12
SMILES	esBAF inh	Rtt109 HAT inh	MITF act	Wnt bcat act	Statin myotox sup
C[C@@H]1CN([C@H](C)CO)S(=O)(=O)c2ccc(C3=CCCCC3)cc2O[C@@H]1CN(C)C(=O)c1ccccc1	-3	·	·	·	-59
Cc1occc1C(=O)Nc1ccc(Br)cc1F	46*	6	71	?	0
Cc1ccc2c(c1)N(CC(=O)Nc1nccs1)C(=O)CO2	-8	-11	-7	·	4
C[C@@H]1CCCCO[C@@H](CN(C)C(=O)C2CCCCC2)[C@H](C)CN([C@@H](C)CO)C(=O)c2cc(NS(=O)(=O)c3cn(C)cn3)ccc2O1	6	·	·	·	·
COc1cc2c(cc1NC(=O)C1CCCO1)oc1ccccc12 (stereo not given)	57*	11	33	-4	·
CNC(=O)CSCc1cnn(-c2ccccc2)c1-n1cccc1	8	9	·	0	-5
Cc1ccc(-c2nc3ccccc3s2)cc1NC(=S)NC(=O)/C=C/c1ccco1	65*	8	-21	·	-37
O=C(c1ccccc1F)N1CC[C@@H]2[C@H]1c1cc(-c3ccccc3)ccc1N[C@@H]2CO	4	·	·	·	10
C[C@H]1CN([C@@H](C)CO)C(=O)c2cc(NC(=O)Cc3cn(C)c4ccccc34)ccc2O[C@@H]1CN(C)C(=O)Nc1ccccc1	2	·	·	·	36
O=c1/c(=C\c2cccnc2)sc2nc3ccccc3n12	66*	4	38	15	-29
C[C@@H]1CCCCO[C@H](CN(C)C(=O)Nc2ccc3c(c2)OCO3)[C@@H](C)CN([C@@H](C)CO)C(=O)c2cc(NS(=O)(=O)c3ccccc3)ccc2O1	-9	·	·	·	·
C/C(=N\N=C(/N)c1nonc1N)c1ccc2c(c1)OCO2	61*	-5	·	12	-6
CC(Oc1ccccc1)C(=O)Nc1cccc(-c2nc3ccccc3[nH]2)c1 (stereo not given)	46*	27	·	·	-22
CCC(=O)OCCNc1cc(Sc2nc3ccccc3s2)c2nonc2c1[N+](=O)[O-]	3	11	-58	-1	102*
CN(C)c1ccnc(N(Cc2ccccc2)Cc2ccccc2)c1C#N	74*	-21	47	·	-9
C/C(=N/N=C(/C)c1cccs1)c1cccs1	48*	-2	·	15	2
CO[C@H]1CC[C@@H]2CCOc3ccc(C#N)cc3C(=O)N(C)C[C@H](C)C(=O)N(C)C[C@H]1O2	-1	·	·	·	1
CC(=O)c1cccc(NC(=S)NC(=O)c2ccccc2)c1	·	0	?	·	·
COc1ccc(OC)c(S(=O)(=O)NCc2ccccc2)c1	3	-3	14	-4	2
N/C(=N\OC(=O)c1cccc2ccccc12)c1cccc([N+](=O)[O-])c1	10	-1	43	0	15
CCn1ccc(C(=O)Nc2ccc(Cl)cn2)n1	48*	1	·	32*	16
C[C@@H]1CN([C@H](C)CO)C(=O)Cc2cc(NC(=O)CCN3CCOCC3)ccc2O[C@H]1CN(C)C(=O)Nc1ccc(F)cc1	9	·	·	·	-3
CCOC(=O)C1=C(C)N=c2s/c(=C/c3ccc(OCC(=O)O)c(OC)c3)c(=O)n2C1c1ccc(Cl)cc1 (stereo not given)	·	8	·	0	·
C[C@@H]1CN([C@@H](C)CO)C(=O)c2cc(NC(=O)Nc3ccc(F)cc3)ccc2O[C@@H]1CN(C)CC1CCCCC1	3	·	·	·	-13
C[C@H](CO)N1C[C@H](C)[C@H](CN(C)C(=O)c2ccncc2)OCCCC[C@H](C)Oc2ccc(NC(=O)CCCCCC(=O)Nc3ccccc3N)cc2C1=O	-1	·	·	·	·
CCOc1cc(S(=O)(=O)N2CCC(Cc3ccccc3)CC2)c(OCC)cc1-n1cnnn1	-12	55*	1	-4	8
O=c1c2ccccc2sn1-c1cc(S(=O)(=O)N2CCOCC2)ccc1N1CCOCC1	-4	122*	4	-2	26
CCn1c(CCc2ccccc2)nc2ccccc21	42*	0	·	7	-18
Cc1noc(N)c1C(=O)Nc1ccc(C(C)(C)C)cc1	·	15	86*	51*	·
